The entries come from a sample that favours hits as a whole.
Cycloheximide cs: Cycloheximide Counterscreen for Small Molecule Inhibitors of Shiga Toxin; cell reporter, cycloheximide protein synthesis inhibition counterscreen; max response, %; 300,000 compounds, 12% hits; in the data active means max response mostly above about 13%, no sharp cut-off; inactive means mostly below about 14%; further: read at 38.3 µM for the half of the compounds with a filed dose; 0% is about no effect
NS1 function inh: qHTS Assay for Inhibitors of Influenza NS1 Protein Function; 270,000 compounds, 0.4% hits; Potency, µM (highest dose often 46.1 µM), for inactives: at the highest dose activity, positive = more growth; AID 2326, 2010; calls by dose curve; further: potency means the concentration at half of the fitted maximal effect; actives are rising curves; nearly all actives have a fitted effect of over 50% in size
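Read-out: OD600 growth recovery of NS1-expressing budding yeast. Cells grown overnight at 30C in -URA glucose medium, washed, resuspended and diluted 1:100 in 2% galactose assay medium, pH 6.0. Same strain lacking NS1 served as positive control.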
AmpC no deterg: qHTS Inhibitors of AmpC Beta-Lactamase (assay without detergent); 330,000 compounds, 0.52% hits; Potency, µM (series often up to 57.1 µM), inactives show at the highest dose activity change, negative = inhibition, hits mostly inhibitors; AmpC nitrocefin hydrolysis, absorbance 480 nm, 0.0001% Triton;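 further: potency means the concentration at half of the fitted maximal effect; plate controls were no compound for no effect and no enzyme for full effect; nearly all actives have a fitted effect of over 20% in size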
Target sequence (P00811 whole entry, looked up): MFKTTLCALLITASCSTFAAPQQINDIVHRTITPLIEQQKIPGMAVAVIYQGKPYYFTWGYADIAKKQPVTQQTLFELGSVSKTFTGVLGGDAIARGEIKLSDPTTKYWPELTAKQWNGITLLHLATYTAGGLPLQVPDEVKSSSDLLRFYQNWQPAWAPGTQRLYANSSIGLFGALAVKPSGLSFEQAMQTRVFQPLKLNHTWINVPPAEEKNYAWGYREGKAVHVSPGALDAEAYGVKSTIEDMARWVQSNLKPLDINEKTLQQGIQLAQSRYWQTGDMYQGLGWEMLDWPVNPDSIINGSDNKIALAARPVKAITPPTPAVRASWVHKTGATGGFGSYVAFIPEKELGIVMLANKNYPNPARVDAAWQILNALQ
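20 mM phosphate pH 7.0 + 0.01% (detergent screen) or 0.0001% Triton X-100; 5.3 nM AmpC reagent; cpd preinc 15 min RT; nitrocefin (800 uM stock) to start; A480 q20 s × 4 min; Activity was normalised to no-enzyme and no-compound control wells.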
Shiga inhibitor: A qHTS for Small Molecule Inhibitors of Shiga Toxin; AID 2315, 2010; 290,000 compounds, 9.2% hits; Vero cells, Shiga toxin protein synthesis inhibition reporter; inhibition, % at 38.7 µM; in the data active means inhibition mostly above about 28%, no sharp cut-off; inactive means mostly below about 43%; further: 0% is about no effect
AmpC inh detg: qHTS Inhibitors of AmpC Beta-Lactamase (assay with detergent); AID 485294, 2010; 370,000 compounds, 0.041% hits; AmpC hydrolysis of nitrocefin, absorbance 480 nm, 0.01% Triton; P00811; Potency, µM (titrated, usually from 114 µM), for inactives: at the top dose activity change, negative = inhibition, hits mostly inhibitors;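 further: potency means the concentration at half of the fitted maximal effect; 0% = no-compound wells and -100% = no-enzyme wells; nearly all actives have a fitted effect of over 25% in size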
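AmpC (5.3 nM in the dispensed reagent) in 20 mM phosphate pH 7.0 with 0.01% (detergent screen) or 0.0001% Triton X-100 was preincubated with compounds for 15 min at room temperature. Nitrocefin was then added from an 800 uM solution, and hydrolysis was followed at 480 nm.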
An asterisk follows results filed as active; ? = inconclusive; nt = not tested or not shown. Unless noted, the call rests on the fitted dose curve; in most records, active means well fitted curve in the direction sought with a large enough effect; inconclusive means small, poorly fitted or top-dose-only effect, or another doubt; inactive means no such curve, though single readings can be large; an effect the other way counts as inactive or inconclusive.

SMILES	Cycloheximide cs	NS1 function inh	AmpC no deterg	Shiga inhibitor	AmpC inh detg
O=C1/C(=C/c2ccc([N+](=O)[O-])cc2)CCc2ccccc21	71*	-5%	-33%	127*	-1%
O=c1cc[nH]c2c(Cl)cccc12	21*	-3%	-14%	41*	4%
O=C(c1cc(COc2c(F)cccc2F)on1)N1CCC(c2ccccc2Cl)C1 (stereo not drawn)	51*	9%	-19%	82*	4%
O=C1C2C3C=CC([C@@H]2C(=O)N1C1CCCCC1)[C@H]1C(=O)N(C2CCCCC2)C(=O)C31 (stereo partly drawn)	-5	-3%	1%	-10	0%
C[n+]1c2ccccc2nc2ccc(NCCO)cc21	13*	-1%	-7%	-1	3%
CC(=O)OC(C#CCN1CCOCC1)c1ccccc1 (stereo not drawn)	1	11%	nt	-9	0%
COc1ccc(S(N)(=O)=O)cc1C(=O)OCC(=O)N1CCCC(C)C1 (stereo not drawn)	nt	nt	-10%	nt	nt
Cc1c(Nc2ncnc3nc[nH]c23)c(=O)n(-c2ccccc2)n1C	-3	-132%	-9%	-3	?
COCCCNC(=O)CCCn1c(=O)c2cccn2c2ccccc21	nt	nt	nt	nt	-1%
Cc1ccc(NC(=O)CCC(=O)c2cccs2)c(O)c1	66*	-30%	-39%	74*	1%
CCN(CC)S(=O)(=O)c1cc(NC(=O)Cn2ncc(Cl)c(Cl)c2=O)ccc1C	32*	3%	-37%	-12	5%
COc1ccccc1C(=O)NCc1ccccn1	1	0%	-17%	2	5%
CCCCOC(=O)Nc1nnc(-c2ccccc2OC)s1	-1	-7%	-16%	-9	-7%
CCCc1cc(=O)oc2cc(C)cc(OCC(=O)Nc3cccnc3)c12	-3	10%	-6%	-10	-1%
O=C(NNC(=S)NC(=O)c1cccnc1)c1ccc(Cl)cc1	19*	-87%	-34%	-26	?
O=C(CCS(=O)(=O)c1ccccc1)Nc1ccc2c(c1)OCO2	55*	4%	-13%	112*	-5%
COc1ccccc1C(=O)COC(=O)c1cccs1	nt	nt	-24%	nt	nt
CN1c2ccccc2C(=O)C(=C2SCCCS2)S1(=O)=O	25*	-7%	-33%	32	8%
CC(=O)Nc1ccccc1OCC(=O)c1ccc2c(c1)OCO2	43*	-7%	-12%	79*	?
Cc1nc2cc(NC(=O)c3ccco3)ccc2n1C	24*	?	-7%	19	7%
FC(F)Sc1ccc(NC(=S)NCc2ccccc2)cc1	12	-21%	-33%	38	7%
Cc1nc2cccnc2n1-c1cccc(C(=O)NCc2ccc(OC(C)C)cc2)c1	nt	nt	nt	nt	2%
CN(C)C(CNC(=O)c1cc2ccccc2oc1=O)c1ccccc1 (stereo not drawn)	27*	-7%	-13%	90*	-14%
CCOC(=O)Cc1ccc(NC(=O)n2ncc3c(C)cccc32)cc1	nt	nt	nt	nt	2%
C=CCn1c(=NC(=O)c2cccs2)sc2cccc(OC)c21	28*	-12%	-34%	53*	10%
SMILES	Cycloheximide cs	NS1 function inh	AmpC no deterg	Shiga inhibitor	AmpC inh detg
Cc1cccnc1NC(=S)Nc1ccc(Br)cc1Cl	79*	nt	-20%	126*	5%
CCOC(=O)c1c(C)oc2c1c1c(c3ccccc32)OCN(CCCC(=O)O)C1	62*	-2%	-3%	89*	-2%
O=C1Nc2ncccc2OC1CCO (stereo not drawn)	-2	9%	-9%	-15	0%
CCN1CCN(C(c2ccc(C)cc2)c2sc3nc(-c4ccco4)nn3c2O)CC1 (stereo not drawn)	nt	nt	nt	nt	3%
O=C(C1=NNCC1c1ccccc1)C1OC1c1ccccc1 (stereo not drawn)	12*	8%	-18%	34*	-3%
O=C(Nc1ncnc2c1ncn2[C@@H]1O[C@@H]2COP(=O)(O)O[C@H]2[C@H]1O)c1ccccc1	-7	nt	nt	-11	nt
COc1ccc(-n2nc(C(=O)NCC(=O)N3CCN(c4ccccc4)CC3)c3ccccc3c2=O)c(OC)c1	16	-2%	109%	37	-9%
Cc1nc2c(cc(Oc3ccc(S(=O)(=O)N4CCOCC4)cn3)c3ccsc32)s1	72*	?	44%	113*	-7%
CCOC(=O)N1CCC(NC2CCCCCCC2)CC1	11	-10%	-11%	3	0%
COc1ccc(C(=O)/C=C/N2CCCCC2)cc1OC	1	-49%	39%	-15	-15%
CC1Cc2ccccc2N1C(=O)CSC1=NCCS1 (stereo not drawn)	11	-9%	-13%	46	-14%
O=C(NCCOc1ccccc1)C1CCC(=O)N(Cc2ccc(Cl)cc2)C1 (stereo not drawn)	1	1%	124%	20	2%
COc1cccc(NC(=O)Cn2c(=O)n(Cc3ccco3)c(=O)c3cc(OC)c(OC)cc32)c1	nt	nt	nt	nt	-1%
CC(=O)c1c(C)[nH]c(C(=O)OCc2ccc(Br)cc2)c1C	45*	-9%	0%	69*	6%
O=C1C(c2ccc(F)cc2)N(CCc2ccccc2)C(=O)CN1C1CCCCCC1 (stereo not drawn)	nt	nt	nt	nt	-6%
Cc1ccc2nc(-c3ccc(NC(=O)CSCC(=O)O)cc3)sc2c1	55*	4%	-19%	87*	0%
CN(c1ccccc1)S(=O)(=O)c1cccc(NC(=O)C2=NN(c3ccccc3)C(=O)CC2)c1	nt	nt	-28%	nt	nt
CC1C/C(=C/c2cccn2C)C(=O)/C(=C/c2cccn2C)C1 (stereo not drawn)	29*	27%	108%	49*	3%
CCOc1ccc(NC(=O)COc2ccccc2)c([N+](=O)[O-])c1	28*	nt	-21%	82*	-10%
Cc1cc(O)c(C(=O)c2cnc3c(c2)COc2ccccc2-3)cc1Cl	nt	nt	nt	nt	-5%
CCc1ccc(NC(=O)C(Cc2ccccc2)NS(=O)(=O)c2ccc3c(c2)CCN3C(C)=O)cc1 (stereo not drawn)	nt	nt	nt	nt	-1%
Cc1ccc(-n2c(=O)c3c(c4cc(C)ccc4n3C)n(CC(=O)NCc3ccccc3)c2=O)cc1	nt	nt	nt	nt	-8%
Cc1cccc(C(=O)NC(=S)Nc2ccccc2C(F)(F)F)c1	9	10%	-30%	36	-12%
Cc1ccccc1NC(=O)c1cccc(C(=O)Nc2ccccc2C)n1	-1	12%	-2%	-10	6%
Cc1ccc(Nc2ccc(N3CCN(C(=O)c4cccc([N+](=O)[O-])c4)CC3)nn2)cc1	nt	nt	nt	nt	1%
CCN1CCN(CCCNC(=O)C2CCCN(c3nc4c(C)cc(C)cc4s3)C2)CC1 (stereo not drawn)	13*	-25%	155%	42*	-4%
O=C(Nc1cccnc1)c1cc(-c2ccc(F)cc2)on1	53*	nt	-24%	92*	-1%

From PubChem
